Screens: PubChem BioAssay, National Center for Advancing Translational Sciences (NCATS)
SMN2 splice enh = qHTS Assay for Enhancers of SMN2 Splice Variant Expression | HEK293 SMN2-luciferase splicing reporter, luminescence, 30-36 h | Potency, µM (titrated, usually from 46.1 µM), for the others: at the highest dose activity change, positive = activation, actives largely listed as activators | 210,000 tested, 2.8% active | AID 1458, 2008; note: % of control where 0% means no effect; nearly all actives have a fitted effect of over 55% in size
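qHTS luciferase splicing reporter: luminescence rises when SMN2 exon 7 is included in transfected HEK293 cells. Compound exposure lasted 30-36 h at 37C, with 4.5 mM final sodium butyrate as control, followed by a ONE-Glo read.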
uPA surface inh = qHTS for Inhibitors of Cell Surface uPA Generation | cell surface uPA generation assay, qHTS | Potency, µM (titrated, usually from 38.3 µM), for the others: at the top dose activity change, negative = inhibition, most hits filed as inhibitors | 330,000 tested, 0.31% active; active = well fitted inhibition curve with a large enough effect; inconclusive = small, poorly fitted or top-dose-only effect; inactive = no such curve, though single readings can be large or run the other way; tested in mouse RAW 264.7 cells; note: % is set by controls: 0 for no effect and ±100 for the full control effect; nearly all actives have a fitted effect of over 55% in size
ELG1 genotox = qHTS screen for small molecules that induce genotoxicity in human embryonic kidney (HEK293T) cells expressing luciferase-tagged ELG1 | HEK293T ELG1-luciferase reporter, luminescence, 16 h | Potency, µM (titrated, usually from 46 µM), inactives show top-dose activity change, positive = activation, hits mostly activators | 330,000 tested, 1.3% active; note: % of control where 0% means no effect; nearly all actives have a fitted effect of over 60% in size
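Screening used a luciferase reporter fused to human ELG1 in HEK293T cells. Luminescence was read on a CCD plate imager after 16 hr exposure and 30 min ONE-Glo incubation.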
NPC1 promoter act = qHTS Assay for NPC1 Promoter Activators; 320,000 tested, 2.4% active; AID 485313, 2010; Huh7 NPC1 promoter luciferase reporter, 24 h; Potency, µM (series often up to 9.22 µM), for the others: at the top dose activation, hits mostly activators; note: % of control where 0% means no effect; nearly all actives have a fitted effect of over 60% in size
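Luminescence read-out of NPC1 promoter-driven luciferase in stably transfected Huh7 cells; compounds delivered in DMSO and left 24 h at 37C, 5% CO2, qHTS titration format.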
Rab9 promoter act = qHTS Assay for Rab9 Promoter Activators; Huh7 Rab9 promoter-luciferase reporter, luminescence, 24 h; Potency, µM (doses to about 9.22 µM), for the others: at the highest dose activation, negative = inhibition, most hits filed as activators; 320,000 tested, 2.8% active; note: % of control where 0% means no effect; nearly all actives have a fitted effect of over 60% in size
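Rab9 promoter-driven luciferase in stably transfected Huh7 cells; 1500 cells/well rested 2 h, exposed to compound in DMSO for 24 h at 37 °C, 5% CO2. Luminescence read 10 min after adding luciferase reagent at ambient temperature.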
FLuc modulator = qHTS profiling assay for firefly luciferase inhibitor/activator using purifed enzyme and Km concentrations of substrates (counterscreen for miR-21 project); AID 588342, 2011; 360,000 tested, 6.9% active; Potency, µM (doses to about 57.5 µM), for inactives: top-dose activity change, negative = inhibition, most hits filed as inhibitors; purified FLuc, Km substrates, luminescence inhibition; Luciferin 4-monooxygenase (Photinus pyralis), P08659;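 note: plate controls were vehicle for no effect and reference inhibitor for full effect; nearly all actives have a fitted effect of over 55% in size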
Target sequence (P08659 whole entry, looked up): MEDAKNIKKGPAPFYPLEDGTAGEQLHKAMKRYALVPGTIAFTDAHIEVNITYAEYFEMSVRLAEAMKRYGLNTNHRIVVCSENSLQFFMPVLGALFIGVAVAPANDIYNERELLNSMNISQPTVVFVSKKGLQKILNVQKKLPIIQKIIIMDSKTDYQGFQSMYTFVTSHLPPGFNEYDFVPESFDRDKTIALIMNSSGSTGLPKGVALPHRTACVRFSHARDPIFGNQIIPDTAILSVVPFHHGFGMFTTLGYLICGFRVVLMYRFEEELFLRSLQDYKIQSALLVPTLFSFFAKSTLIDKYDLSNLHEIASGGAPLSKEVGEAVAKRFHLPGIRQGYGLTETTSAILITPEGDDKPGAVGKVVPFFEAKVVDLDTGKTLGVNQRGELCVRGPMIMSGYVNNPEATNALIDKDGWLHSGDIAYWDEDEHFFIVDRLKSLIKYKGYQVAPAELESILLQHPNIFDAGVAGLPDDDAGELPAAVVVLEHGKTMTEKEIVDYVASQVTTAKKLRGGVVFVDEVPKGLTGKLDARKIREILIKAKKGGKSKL
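Purified P. pyralis luciferase, 10 nM final, with Km-level 10 uM D-luciferin and 10 uM ATP in 50 mM Tris acetate pH 7.5, 10 mM Mg acetate, 0.01% Tween-20, 0.05% BSA; 6-point qHTS titration about 60 µM downward; luminescence read.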
* hit, by the source's call; ? = inconclusive; . = not tested or not shown; [ ] = another dose, or the depositor's remark. This is a sample that favours compounds with a hit; in the whole collection about 7.3% have one here. Unless noted, calls come from the whole dose curve; as a rule, active = well fitted curve in the direction sought with a large enough effect; inconclusive = small, poorly fitted or top-dose-only effect, or another doubt; inactive = no such curve, though single readings can be large; an effect the other way counts as inactive or inconclusive. Potency is the fitted concentration of half-maximal effect.

SMILES	SMN2 splice enh	uPA surface inh	ELG1 genotox	NPC1 promoter act	Rab9 promoter act	FLuc modulator
CCCc1nn2c(=O)cc(COC(=O)c3cccs3)nc2s1	.	.	.	.	.	26.9µM*
CCC(=O)NCCc1nc2cc(NC(=O)c3ccccc3Cl)ccc2n1C	.	-4.7%	?	?	?	?
O=C(Nc1ccc(Cl)cc1)OCc1cncs1	-26.2%	-1.3%	6.5%	?	?	15.1µM*
Nc1nc2c(s1)CCc1c-2cnn1-c1ccccc1	11.2µM*	18.2%	-11.2%	0.794µM*	?	6.75µM*
O=C(O)COCc1nc2ccccc2s1	.	1.3%	-2.0%	-0.1%	-2.9%	2.5%
Cc1ccnc(NC(=O)c2cc3cc(F)ccc3s2)c1	.	0.1%	?	2.24µM*	1.41µM*	2.69µM*
Cc1nn2c(=O)cc(COC(=O)c3ccc(NC(=O)c4cccc(Br)c4)cc3)nc2s1	.	.	.	.	.	-2.8%
O=C(Nc1ccc2c(c1)OCO2)c1cc(-c2ccc(Br)cc2)on1	-2.3%	.	.	.	.	-1.8%
Cc1cc(C)cc(NC(=O)Nc2ccc(N3CCCCC3)cc2)c1	.	0.3%	?	3.55µM*	3.98µM*	2.69µM*
C=CCOC(=O)C(=O)/C=C/c1csc2ccccc12	.	10.9%	?	-0.8%	0.9%	26.9µM*
Cc1ccc2c(CC(=O)Nc3sccc3C(N)=O)coc2c1	?	-9.3%	?	2µM*	2.82µM*	10.7µM*
Nc1cccn2c(-c3ccc(Cl)c(Cl)c3)cnc12	3.55µM*	2.8%	?	?	3.16µM*	3.01µM*
CCOc1ccc(NC(=O)Nc2ccc(NC(C)=O)cc2)cc1	-14.9%	-1.1%	12.3%	-0.4%	0.2%	-2.2%
CC(=O)Nc1cccc(-c2nnc(SCC(=O)c3cc([N+](=O)[O-])ccc3Br)o2)c1	4.1%	.	.	.	.	-14.0%
C=CCOc1ccc(C2NC(=S)NC3=C2CCc2ccccc23)cc1 (configuration not stated)	.	1.8%	23.8%	1.3%	-11.0%	6.01µM*
CS(=O)(=O)c1ccccc1C(=O)Nc1ccc(-c2nc3ccccc3[nH]2)cc1	.	-15.8%	11.4%	?	3.55µM*	13.5µM*
O=C(Cc1ncc(C(F)(F)F)cc1Cl)NNc1cccc(F)n1	.	-1.2%	-0.9%	-8.6%	1.0%[1.84 µM]	-0.3%
CCC(=O)Nc1cccc(-n2nnnc2SCC(=O)NCc2ccco2)c1	-10.2%	4.9%	10.0%	5.0%	2.0%	3.2%
Cc1ccc(C)c(NC(=O)CSc2nnc(-c3cc4occc4n3C)n2-c2ccccc2C)c1	.	.	.	.	.	2.2%
O=C(N/N=C/C(Br)=C\c1ccccc1)c1n[nH]c2c1CCC2	12.6µM*	-49.2%	2.31µM*	?	19.9%	2.39µM*
CC(C)NC(=O)c1ccccc1NC(=O)C1CCCO1 (configuration not stated)	2.1%	.	-2.3%	0.8%	1.5%	-0.5%
CC1(C)CC(=O)C(N=Nc2c(Cl)cc(Cl)cc2Cl)=C(O)C1	-10.6%	-1.5%	13.6%	9.0%	-1.1%	?
COc1ccc(C(=O)OCC(=O)Nc2c(C)cccc2C)c(OC)c1OC	.	3.8%	0.2%	-0.4%	-2.2%	0.5%
O=C(O)COc1ccc2c(c1)O/C(=C\c1ccco1)C2=O	.	-0.9%	0.4%	-0.7%	1.2%	?
C/C(=N\NC(=O)c1nn(C)cc1Br)c1cccc(NC(=O)C(C)(C)C)c1	-6.8%	-2.5%	4.0%	-4.1%	-8.4%	?
SMILES	SMN2 splice enh	uPA surface inh	ELG1 genotox	NPC1 promoter act	Rab9 promoter act	FLuc modulator
COc1ccc([C@]23Cc4cc(OC)c(OC)cc4C(O2)c2c(cc(C)n(Cc4ccccc4)c2=O)O3)cc1	.	.	.	-7.0%[1.84 µM]	0.0%[1.84 µM]	?
Fc1ccccc1CSc1nc2ncccc2[nH]1	22.4µM*	-1.3%	10.3µM*	?	?	15.1µM*
Cc1ccc(N(C(=O)Nc2ccccc2)C2=NCC(C)S2)cc1 (configuration not stated)	-3.7%	.	5.9%	0.1%	-5.7%	-18.1%
CCOc1ccc(NC(=O)c2ccc(OC)cc2)cc1	12.6%	-8.0%	15.9%	?	20.1%[1.84 µM]	?
O=C(c1ccccc1O)N1N=C(c2ccccc2)CC1(O)C(F)(F)F (configuration not stated)	.	-2.6%	-7.6%	1.1%	?	?
COc1ccc(-c2noc(-c3ccoc3C)n2)cc1	.	?	?	2.82µM*	1.58µM*	2.39µM*
CC(=O)c1c(C)[nH]c(C(=O)Nc2cccc3ccccc23)c1C	.	3.7%	-6.3%	0.6%	10.4%	-9.7%
CCc1cc(C(=O)O)c(NC(=O)/C=C/c2ccc(OC)cc2)s1	.	-18.0%	?	2.51µM*	2.82µM*	12µM*
CCOc1ccc(CNS(=O)(=O)c2c(C(=O)N3CCC(C)CC3)c(C)n(C)c2C)cc1OC	.	.	.	.	.	1.9%
CC1(C)CNC(=O)c2sc(NC(=O)c3ccccc3)nc2C1	11.2µM*	2.2%	16.3%	?	?	?
Cc1ccc2cc3c(N)nn(C(=O)c4cccc(F)c4)c3nc2c1	-8.9%	.	.	.	.	-2.6%
CCOC(=O)c1ccc(COC(=O)c2nonc2N)cc1	-12.5%	3.5%	-0.3%	0.8%	1.7%	15.1µM*
CN(c1ccccc1)c1ccc(/C=N/N2CCOCC2)cc1	7.94µM*	-3.3%	18.4µM*	1.78µM*	1.26µM*	1.69µM*
CC(C)NC(=O)c1ccccc1-c1nc(-c2ccccc2Cl)no1	.	-4.7%	0.4%	2.2%	4.1%	15.1µM*
Cc1ccc(C(=O)NCCCc2ccccc2)s1	12.6µM*	2.1%	?	3.98µM*	?	21.3µM*
Cc1c(NC(=O)c2ccco2)cccc1-c1nc2cccnc2s1	-11.2%	7.1%	-14.7%	6.1%	-2.4%	23.9µM*
CSCCC(NS(=O)(=O)c1ccc2c(c1)oc(=O)n2C)C(=O)Nc1ccc(Cl)cc1 (configuration not stated)	12.4%	.	.	.	.	-0.2%
O=C(N/N=C/c1ccc(O)cc1)c1csc2c1CCCC2	29.7%	-9.3%	8.9%	22.5%	23.1%	13.5µM*
Cn1c(/N=C/c2ccc3c(c2)OCO3)nc2ccccc21	-2.7%	6.6%	1.6%	-3.7%	-2.6%	0.239µM*
CCc1nc(Nc2ccncc2)c2oc3ccccc3c2n1	.	-13.4%	-14.7%	-21.1%	-18.6%	0.6%
Cc1ccc(NC(=O)Cn2cc(S(=O)(=O)N3CCCC3)c(S(=O)(=O)N3CCCC3)c2)c(C)c1	.	.	.	.	.	-2.0%
CCc1ccc(CNC(=O)CN2C(=O)C3CCCCN3c3ccc(C(=O)N4CCCC4)cc32)cc1 (configuration not stated)	.	.	.	.	.	-3.9%
CCOC(=O)C(=O)N1CCC(C(=O)OC)CC1	11.5%	-2.1%	-4.6%	0.0%	-4.0%	0.0%
C=C(C)C1Cc2cc3ccc(=O)oc3cc2O1 (configuration not stated)	-11.4%[1.84 µM]	-5.5%	?	13.8%	?	13.5µM*
